From PubChem
HPGD block = HPGD (human) dehydrogenase inhibition; P15428; purified HPGD, NADH fluorescence kinetic, PGE2 substrate; Potency, µM, for the others: at the top dose activity change, negative = inhibition, hits mostly inhibitors; 150,000 compounds, 4.3% hits; AID 894; active = well fitted inhibition curve with a large enough effect, not every such curve was filed as active; inconclusive = small, poorly fitted or top-dose-only effect, or another doubt; inactive = no such curve, though single readings can be large or run the other way; note: potency is the fitted concentration of half-maximal effect
Target sequence (P15428 whole entry, looked up): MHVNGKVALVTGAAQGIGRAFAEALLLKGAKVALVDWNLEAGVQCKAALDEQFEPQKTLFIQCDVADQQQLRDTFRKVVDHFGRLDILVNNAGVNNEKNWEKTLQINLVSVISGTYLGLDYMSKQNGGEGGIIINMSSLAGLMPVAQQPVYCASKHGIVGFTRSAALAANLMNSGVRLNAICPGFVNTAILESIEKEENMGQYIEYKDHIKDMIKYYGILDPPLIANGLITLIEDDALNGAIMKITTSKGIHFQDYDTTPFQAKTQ
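NADH formation kinetics: reaction with 30 uM PGE2 and 1 mM NAD+ (final), 20 nM enzyme, Tris-HCl pH 8 with Tween 20, after 15 min compound preincubation at room temperature. Fluorescence change, last versus first of five reads.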
12-hLO inh = inhibitors of human 12-lipoxygenase (ALOX12); 150,000 compounds, 0.12% hits; P18054; Potency, µM (titrated, usually from 57.1 µM), for inactives: at the top dose activity change, negative = inhibition, most hits filed as inhibitors; AID 1452; purified 12-hLO, xylenol orange hydroperoxide absorbance; note: potency is the fitted concentration of half-maximal effect; nearly all actives have a fitted effect of over 55% in size
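Lipoxygenase turnover measured by absorbance at 573 and 405 nm after Fe-XO development. Human 12hLO 150 nM, arachidonate 40 uM, pH 7.0 Hepes buffer with detergent; 15 min compound preincubation, 30 min reaction.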
IMPase cell inh = IMPase inhibition in cells; AID 901; inhibition (IP1 accumulation), % at 46.1 µM; CHO-M1 cells, IP1 accumulation, HTRF TR-FRET ratio; P97697; 120,000 tested, under 10 active; active = well fitted curve in the direction sought with a large enough effect in the signal ratio, not every such curve was filed as active; inconclusive = small, poorly fitted or top-dose-only effect, or a change in a side signal; inactive = no such curve, though single readings can be large or run the other way; the % refers to the signal ratio;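 note: cells stimulated with carbachol in lithium chloride buffer; plate controls were DMSO basal wells for no effect and reference inhibitor wells for full effect; higher means more IMPase inhibition seen as more IP1 and lower FRET ratio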
Target sequence (P97697 whole entry, looked up): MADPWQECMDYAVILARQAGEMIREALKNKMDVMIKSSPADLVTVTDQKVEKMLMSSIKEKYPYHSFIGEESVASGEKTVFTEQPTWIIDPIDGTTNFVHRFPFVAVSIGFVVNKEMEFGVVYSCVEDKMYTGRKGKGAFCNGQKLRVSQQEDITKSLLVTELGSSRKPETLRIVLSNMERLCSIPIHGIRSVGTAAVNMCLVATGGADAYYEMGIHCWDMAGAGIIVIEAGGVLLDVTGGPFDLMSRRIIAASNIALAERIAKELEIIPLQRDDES
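Seeded CHO-M1 cells were dosed with compound at up to 46 uM, stimulated with carbachol for 30 min, then lysed in IP-One detection reagents. Higher IP1 lowers the TR-FRET signal.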
IMPase Li inh = cell-permeable IMPase inhibitors with lithium potentiation | CHO-M1 cells, IP1 TR-FRET (IP-One), carbachol + lithium | Potency, µM (titrated, usually from 59.4 µM), without a hit: top-dose activity, negative = IMPase inhibition, actives largely listed as inhibitors | 210,000 compounds, 0.35% hits | AID 1457;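 note: IP1 builds up when IMPase is blocked and the TR-FRET signal falls; potency is the fitted concentration of half-maximal effect; plate controls were basal vehicle for no effect and high inhibitor control for full effect; nearly all actives have a fitted effect of over 50% in size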
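Steps: plate 2000 CHO-M1 cells per well and culture 16–30 h; add compound and lithium; incubate 30 min, 37C; add d2-IP1 tracer and Eu cryptate anti-IP1 antibody in lysis buffer; read after 10 min at room temperature.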
ALDH1A1 block = inhibitors of human aldehyde dehydrogenase 1A1. P00352. 220,000 compounds, 7.3% hits. Purified ALDH1A1, NADH fluorescence, propionaldehyde substrate. Potency, µM (series often up to 75.3 µM), for the others: top-dose activity, negative = inhibition, usual class: inhibitors; active = well fitted inhibition curve with a large enough effect, not every such curve was filed as active; inconclusive = small, poorly fitted or top-dose-only effect, or another doubt; inactive = no such curve, though single readings can be large or run the other way;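 note: potency is the fitted concentration of half-maximal effect; plate controls were no enzyme wells and a reference inhibitor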
PNC assembly inh = blocks assembly of the perinucleolar compartment; PC3M PTB-GFP, PNC prevalence imaging, 16 h; active compounds read low; activity change (PNC), negative = inhibition, % at 10 µM; 140,000 compounds, 3.1% hits;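 active = readout at or below -70, meaning at least 70% loss of cells showing the perinucleolar compartment, a nuclear body marking cancer cells; inconclusive = readout between -30 and a set limit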;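 note: plate controls were DMSO wells for no effect and camptothecin positive control wells for full effect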
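Read-out is percentage of cells bearing a perinucleolar compartment, from automated 20x imaging of fixed, Hoechst-stained PC3M PTB-GFP cells. Cells were seeded 4 h, then exposed 16 h to compound (23 nl of library stock) in duplicate plates.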
Numbers without * were called inactive; [ ] = dose if it differs, or a comment. Only some compounds are listed: those with a hit (about 11% of all), similar ones and a draw of the others. Unless noted, calls come from the whole dose curve; as a rule, active = well fitted curve in the direction sought with a large enough effect; inconclusive = small, poorly fitted or top-dose-only effect, or another doubt; inactive = no such curve, though single readings can be large; an effect the other way counts as inactive or inconclusive. Unless noted, % is set by controls: 0 for no effect and ±100 for the full control effect.

Cc1ccc(NC(=O)Cn2nc(C(F)(F)F)c3c2CCC3)cc1C was read as IMPase cell inh 4.
O=C(Nc1ccccc1C(=O)O)c1ccc(Br)o1 was read as HPGD block inconclusive, 12-hLO inh -8%, IMPase cell inh 2, IMPase Li inh -9%[38.3 µM], ALDH1A1 block 4µM* and PNC assembly inh -17.
Screening COc1ccc(-n2c(N3CCN(C)CC3)nc3sc4c(c3c2=O)CCCCC4)cc1 returned HPGD block inconclusive, 12-hLO inh -5%, IMPase cell inh -1, IMPase Li inh -2%[38.3 µM], ALDH1A1 block 2.8µM* and PNC assembly inh -16.
Screening CCOC(=O)C(NC(C)=O)(Nc1ccc(S(=O)(=O)Nc2cc(C)nc(C)n2)cc1)C(F)(F)F (stereo unspecified) returned HPGD block 4%, 12-hLO inh -4%, IMPase cell inh inconclusive, IMPase Li inh -38%[38.3 µM], ALDH1A1 block 14µM* and PNC assembly inh inconclusive.
Screening O=C(c1ccccc1)N1CCN(c2ncnc3c2cnn3-c2ccccc2)CC1 returned HPGD block -8%, 12-hLO inh 2%, IMPase cell inh 9, IMPase Li inh -8%[38.3 µM], ALDH1A1 block inconclusive and PNC assembly inh 15.
`O=C(CSc1cn(CCNC(=O)c2cccs2)c2ccccc12)NC1CCCC1` gave HPGD block 20µM*, 12-hLO inh 0%, IMPase cell inh 6, IMPase Li inh 34%[38.3 µM], ALDH1A1 block inconclusive and PNC assembly inh -16.
Screening O=C1OCCN/C1=C\C(=O)c1ccc(Cl)cc1 returned ALDH1A1 block -10%.
`COCC(=O)N1CCC[C@@]2(CCN(C(=O)Nc3ccc(OC)cc3)C2)C1` gave HPGD block -6%, 12-hLO inh 0%, IMPase Li inh 13% and ALDH1A1 block 1%.
Screening COC(=O)C1=C(C)N(Cc2ccccc2)C(=O)N[C@@H]1c1ccccc1 returned HPGD block -3%, IMPase Li inh 9% and ALDH1A1 block 2%.
`CC(C)[C@H](CN(N=O)[C@@H](Cc1ccccc1)CN(C)N=O)N(CCc1ccccc1)N=O` gave IMPase Li inh 7% and ALDH1A1 block -4%.
`O=C(NC1CCN(C(=O)N2c3ccccc3Sc3ccccc32)CC1)c1ccccc1F` gave HPGD block -10%, 12-hLO inh inconclusive, IMPase cell inh -1, IMPase Li inh 4%[38.3 µM], ALDH1A1 block 11µM* and PNC assembly inh -9.
`C=CCn1c(SCc2c(C)noc2C)nc2ccccc2c1=O` gave HPGD block -19%, 12-hLO inh 1%, IMPase cell inh 10, IMPase Li inh 26%[38.3 µM], ALDH1A1 block -11% and PNC assembly inh inconclusive.
`Cc1cc(C)nc(NS(=O)(=O)c2ccc(NC(=O)CSc3nc(-c4ccccc4)c(C#N)c(=O)[nH]3)cc2)n1` gave IMPase Li inh 11µM* and ALDH1A1 block inconclusive.
Screening O=C(Cn1cc(S(=O)(=O)N2CCN(c3ccccc3F)CC2)c2ccccc2c1=O)NCCCN1CCCCCC1 returned IMPase Li inh -2% and ALDH1A1 block -1%.
CCCc1cc(=O)oc2c(CN3CCN(C)CC3)c(O)c(Cl)cc12 was read as 12-hLO inh -17%, IMPase cell inh -22, ALDH1A1 block inconclusive and PNC assembly inh 16.
For COc1ccc2ccccc2c1C1CC(=O)N2CN(Cc3ccco3)CSC2=C1C#N (stereo unspecified) the results were HPGD block 7.9µM*, 12-hLO inh -13%, IMPase cell inh 5, IMPase Li inh 7%[38.3 µM], ALDH1A1 block 22µM* and PNC assembly inh 3.
Screening CCOc1cccc2cc(C(=O)Nc3ccccc3-c3ccccc3)c(=O)oc12 returned HPGD block -15%, 12-hLO inh -1%, IMPase Li inh -3%, ALDH1A1 block 0.14µM* and PNC assembly inh 59.
`CCCCC#Cc1nc(N)c2ncn([C@@H]3O[C@@H](C(=O)NCC)[C@H](O)[C@@H]3O)c2n1` gave 12-hLO inh -5% and IMPase cell inh -3.
For COc1ccc(/C=N/Nc2nccnc2Cl)c(OC)c1 the results were IMPase Li inh 11% and ALDH1A1 block -2%.
`CC(C)(C)C1CCc2c(sc(NC(=O)c3ccccc3F)c2C(=O)NCc2ccco2)C1` (stereo unspecified) gave IMPase cell inh 0.
For COc1ccc(NCc2nnc(SCC(=O)Nc3ccccc3OC)o2)cc1 the results were HPGD block -5%, 12-hLO inh -13%, IMPase cell inh 11, IMPase Li inh 29%[38.3 µM], ALDH1A1 block inconclusive and PNC assembly inh -105*.
`COC(=O)c1c(NC(=O)Cn2nc(C(F)F)cc2C(F)F)sc(C)c1C` gave HPGD block 28µM*, 12-hLO inh -9%, IMPase cell inh 4, IMPase Li inh 13%[38.3 µM], ALDH1A1 block 11µM* and PNC assembly inh inconclusive.
For COc1ccc(S(=O)(=O)N(CCc2ccccc2)CC(=O)Nc2cc(C)ccc2C)cc1 the results were IMPase cell inh -8.
`N#Cc1cc(-c2ccccc2)nn1-c1ccccc1` gave HPGD block 13µM*, 12-hLO inh -14%, IMPase cell inh 21, IMPase Li inh 32%[38.3 µM], ALDH1A1 block 22µM* and PNC assembly inh 2.
`O=Nc1ccc(NOC(=O)c2ccccc2)cc1` gave HPGD block -27%, 12-hLO inh -2%, IMPase Li inh 0%, ALDH1A1 block inconclusive and PNC assembly inh -28.
CCCCc1cc(=O)oc2c(CN3CCCC3)c(O)c(Cl)cc12 was read as HPGD block inconclusive, 12-hLO inh -16%, IMPase cell inh inconclusive, IMPase Li inh 10µM*, ALDH1A1 block inconclusive and PNC assembly inh 18.
`Cc1nc2cc(N3CCN(C)CC3)c(NC(=O)Cc3ccccc3)cc2c(=O)n1Cc1ccccc1` gave 12-hLO inh 1%, IMPase cell inh 2, ALDH1A1 block 18µM* and PNC assembly inh 44.
`COc1cccc(C2=NO[C@@H]3C(=O)N(Cc4ccccc4)C(=O)[C@H]23)c1OC` gave HPGD block inconclusive, 12-hLO inh -5%, IMPase cell inh inconclusive, IMPase Li inh -4%[38.3 µM], ALDH1A1 block inconclusive and PNC assembly inh -107*.
For Cc1ccc(S(=O)(=O)N2CCN(C(=O)CSc3nc(N)cc(=O)[nH]3)CC2)c(C)c1 the results were IMPase Li inh 13% and ALDH1A1 block -2%.
